# Experimental data taken from the supplement of paper PMC8975748.
# Where a name gives a salt, the structure may show the parent alone. ± gives the standard deviation of the averaged measurements.
# What was measured:
# [1] = test system: Saccharomyces cerevisiae BY4741 SeMeCo community; assay: z-score of prototroph abundance vs DMSO median; higher = larger share of this subpopulation than in DMSO controls; details: 10 µM; 24 h; SM minimal medium; subpopulation (auxotrophy): Prototroph
# How it was run: (§1)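 Cells of a Saccharomyces cerevisiae BY4741 community, carrying four plasmids that each restored one auxotrophy and encoded a distinct fluorescent protein, were pre-grown overnight to OD600 1.0 and diluted to 0.3. A 70 µl volume was added to 384-well plates acoustically predosed with library drugs (10 µM final) and grown 24 h in minimal SM medium. After paraformaldehyde fixation, automated confocal microscopy was used, with single-auxotroph fluorescent strains for thresholds and autofluorescence correction. The abundance of each subpopulation was scored as a z-score against the vehicle-well median.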
# [2] = test system: Saccharomyces cerevisiae BY4741 SeMeCo community; assay: z-score of subpopulation abundance vs DMSO median, subpopulation auxotrophic for M; higher = larger share of this subpopulation than in DMSO controls; details: 10 µM; 24 h; SM minimal medium; subpopulation (auxotrophy): M
# How it was run: as §1
# [3] = test system: Saccharomyces cerevisiae BY4741 SeMeCo community; assay: z-score of subpopulation abundance vs DMSO median, subpopulation auxotrophic for L; higher = larger share of this subpopulation than in DMSO controls; details: 10 µM; 24 h; SM minimal medium; subpopulation (auxotrophy): L
# How it was run: as §1
# [4] = test system: Saccharomyces cerevisiae BY4741 SeMeCo community; assay: z-score of subpopulation abundance vs DMSO median, subpopulation auxotrophic for U; higher = larger share of this subpopulation than in DMSO controls; details: 10 µM; 24 h; SM minimal medium; subpopulation (auxotrophy): U
# How it was run: as §1
# [5] = test system: Saccharomyces cerevisiae BY4741 SeMeCo community; assay: z-score of subpopulation abundance vs DMSO median, subpopulation auxotrophic for H; higher = larger share of this subpopulation than in DMSO controls; details: 10 µM; 24 h; SM minimal medium; subpopulation (auxotrophy): H
# How it was run: as §1
# [6] = test system: Saccharomyces cerevisiae BY4741 SeMeCo community; assay: z-score of subpopulation abundance vs DMSO median, subpopulation auxotrophic for LU; higher = larger share of this subpopulation than in DMSO controls; details: 10 µM; 24 h; SM minimal medium; subpopulation (auxotrophy): LU
# How it was run: as §1
# [7] = test system: Saccharomyces cerevisiae BY4741 SeMeCo community; assay: z-score of subpopulation abundance vs DMSO median, subpopulation auxotrophic for LM; higher = larger share of this subpopulation than in DMSO controls; details: 10 µM; 24 h; SM minimal medium; subpopulation (auxotrophy): LM
# How it was run: as §1
# [8] = test system: Saccharomyces cerevisiae BY4741 SeMeCo community; assay: z-score of subpopulation abundance vs DMSO median, subpopulation auxotrophic for HM; higher = larger share of this subpopulation than in DMSO controls; details: 10 µM; 24 h; SM minimal medium; subpopulation (auxotrophy): HM
# How it was run: as §1
# [9] = test system: Saccharomyces cerevisiae BY4741 SeMeCo community; assay: z-score of subpopulation abundance vs DMSO median, subpopulation auxotrophic for HU; higher = larger share of this subpopulation than in DMSO controls; details: 10 µM; 24 h; SM minimal medium; subpopulation (auxotrophy): HU
# How it was run: as §1
# [10] = test system: Saccharomyces cerevisiae BY4741 SeMeCo community; assay: z-score of subpopulation abundance vs DMSO median, subpopulation auxotrophic for UM; higher = larger share of this subpopulation than in DMSO controls; details: 10 µM; 24 h; SM minimal medium; subpopulation (auxotrophy): UM
# How it was run: as §1
# [11] = test system: Saccharomyces cerevisiae BY4741 SeMeCo community; assay: z-score of subpopulation abundance vs DMSO median, subpopulation auxotrophic for HL; higher = larger share of this subpopulation than in DMSO controls; details: 10 µM; 24 h; SM minimal medium; subpopulation (auxotrophy): HL
# How it was run: as §1
# [12] = test system: Saccharomyces cerevisiae BY4741 SeMeCo community; assay: z-score of subpopulation abundance vs DMSO median, subpopulation auxotrophic for HUM; higher = larger share of this subpopulation than in DMSO controls; details: 10 µM; 24 h; SM minimal medium; subpopulation (auxotrophy): HUM
# How it was run: as §1
# [13] = test system: Saccharomyces cerevisiae BY4741 SeMeCo community; assay: z-score of subpopulation abundance vs DMSO median, subpopulation auxotrophic for LUM; higher = larger share of this subpopulation than in DMSO controls; details: 10 µM; 24 h; SM minimal medium; subpopulation (auxotrophy): LUM
# How it was run: as §1
# [14] = test system: Saccharomyces cerevisiae BY4741 SeMeCo community; assay: z-score of subpopulation abundance vs DMSO median, subpopulation auxotrophic for HLUM; higher = larger share of this subpopulation than in DMSO controls; details: 10 µM; 24 h; SM minimal medium; subpopulation (auxotrophy): HLUM
# How it was run: as §1
# [15] = test system: Saccharomyces cerevisiae BY4741 SeMeCo community; assay: mean cell size (pixel area) (pixels); higher = larger cells; details: 10 µM; 24 h; SM minimal medium
# How it was run: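 A Saccharomyces cerevisiae BY4741 community carrying four plasmids, each with a fluorescent marker and each complementing one auxotrophy, was exposed for 24 h to drug at a final 10 µM in SM medium in acoustically predosed 384-well plates. The overnight preculture (OD600 = 1.0) was diluted to OD600 = 0.3 before 70 µl was added per well. Cells were then fixed with paraformaldehyde, imaged by automated confocal microscopy and analysed in Harmony to derive mean cell pixel area per well, averaged over 3 replicates. Same SeMeCo high-content imaging drug screen: Selleck FDA-approved drugs at 10 µM, 24 h in SM medium, 384-well plates, 3 replicates.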
# [16] = test system: Saccharomyces cerevisiae BY4741 SeMeCo community; assay: z-score of subpopulation abundance vs DMSO median, subpopulation auxotrophic for HLM; higher = larger share of this subpopulation than in DMSO controls; details: 10 µM; 24 h; SM minimal medium; subpopulation (auxotrophy): HLM
# How it was run: as §1
Compound,z-score of prototroph abundance [1],z-score of subpopulation abundance [2],z-score of subpopulation abundance [3],z-score of subpopulation abundance [4],z-score of subpopulation abundance [5],z-score of subpopulation abundance [6],z-score of subpopulation abundance [7],z-score of subpopulation abundance [8],z-score of subpopulation abundance [9],z-score of subpopulation abundance [10],z-score of subpopulation abundance [11],z-score of subpopulation abundance [12],z-score of subpopulation abundance [13],z-score of subpopulation abundance [14],mean cell size [15],z-score of subpopulation abundance [16]
CC(=O)N[C@H]1[C@H]([C@H](O)[C@H](O)CO)OC(C(=O)O)=C[C@@H]1NC(=N)N [Zanamivir],-0.31,0.82,1.27,-1.03,0.63,-0.15,1.52,0.87,-0.41,-0.2,1.66,0.23,0.82,0.38,,
C[C@]12CC[C@@H]3c4ccc(O)cc4CC[C@H]3[C@@H]1CCC2=O [Estrone],,,0.44,-0.57,-0.34,0.11,0.03,-0.17,-0.27,-0.49,-0.05,-0.46,-0.12,-0.85,12.48 ± 0.098,-0.39
CC(C[N+](C)(C)C)OC(N)=O (stereo not drawn) [Bethanechol chloride],-0.22,-0.79,0.42,0.7,0.23,,-0.56,0.07,0.89,-0.21,-0.24,,-0.42,,12.5 ± 0.12,0.1
C/C=C\c1ccc(O)c(OC)c1 [Isoeugenol],,0.59,,0.4,-0.8,-0.07,0.87,,-0.46,1.01,-0.5,0.5,0.33,0.03,12.02 ± 0.031,-0.07
CCCCC(=O)O[C@H]1CC[C@H]2[C@@H]3CCc4cc(O)ccc4[C@H]3CC[C@]12C [Estradiol valerate],0.39,0.23,,0.05,,,-0.71,-0.23,-0.05,0,-0.58,0.19,-0.45,-0.75,12.4 ± 0.22,-0.87
CONC(=O)Nc1ccc(-c2sc3c(c2CN(C)C)c(=O)n(-c2ccc(OC)nn2)c(=O)n3Cc2c(F)cccc2F)cc1 [Relugolix],0.18,-1.52,,0.32,0.68,-0.09,,-0.86,0.09,-0.12,-0.26,-0.45,,0.58,12.2 ± 0.23,-0.07
Cc1nnc(SCC2=C(C(=O)O)N3C(=O)[C@@H](NC(=O)Cn4cnnn4)[C@H]3SC2)s1 [Cefazolin Sodium],-1.09,0.3,0,0.46,1.95,,0.26,,2.2,0.25,1.09,0.08,,-0.81,12.24 ± 0.096,0.22
Nc1nc(O)c2ncn(CCC(CO)CO)c2n1 [Penciclovir],-0.05,-0.61,-0.31,0.53,0.22,,-0.19,0.31,0.29,0.66,-0.26,0.59,-0.73,-0.97,12.4 ± 0.4,-0.62
CCCCCC(=O)O[C@]1(C(C)=O)CC[C@H]2[C@@H]3CCC4=CC(=O)CC[C@]4(C)[C@H]3CC[C@@]21C [Hydroxyprogesterone caproate],-1.13,0.22,1.21,-0.21,1.49,,1.5,1.31,,0.42,,1.38,1.15,0.74,12.47 ± 0.039,0.65
CCOC(=O)C1=C[C@]2(CC)CCCN3CCc4c(n1c1ccccc41)[C@@H]32 [Vinpocetine],-0.9,2.07,,,-0.46,0.81,0.73,0.55,-0.02,1.1,0.11,0.65,0.25,,12.3 ± 0.23,0.39
CN[C@@H]1[C@@H](O[C@H]2O[C@H](CO)[C@@H](N)[C@H](O)[C@H]2O)OC2C[C@@H](N)[C@@H](O[C@H]3[C@H](O)[C@@H](O)[C@H](N)C[C@@H]3N)OC2[C@@H]1O (stereo partly drawn) [Apramycin Sulfate],-0.43,,-0.01,,-0.41,0.41,0.1,0.03,-0.09,0.56,0.24,0.37,0.97,1.47,12 ± 0.25,0.1
Cc1c(-c2ccccc2)oc2c(C(=O)OCCN3CCCCC3)cccc2c1=O [Flavoxate HCl],-0.85,0.25,,0.96,-0.53,1.88,0.22,0.21,0.05,0.71,-0.37,-0.16,1.06,1.01,12 ± 0.18,0.18
O=C(Cn1cnnn1)N[C@@H]1C(=O)N2C(C(=O)O)=C(CSc3nncs3)CS[C@H]12 [Ceftezole],0.89,,-0.41,0.9,-1.12,0.9,-0.52,-1.26,-0.51,-0.37,-0.41,-1.25,0.28,0.55,12 ± 0.2,-0.2
COc1ccnc(C[S+]([O-])c2nc3cc(OC(F)F)ccc3[nH]2)c1OC (stereo not drawn) [Pantoprazole],-0.32,0.27,,-0.43,1.49,0.17,0.04,-0.27,0.3,-0.26,0.9,-0.2,,0.7,12.4 ± 0.15,0.09
Cc1cnc(NC(=O)C2=C(O)c3ccccc3S(=O)(=O)N2C)s1 [Meloxicam],1.47,-0.52,-0.61,-0.19,,,-0.94,,-0.61,,-0.41,-0.88,-1.43,-0.98,12.77 ± 0.087,
